Data: PubChem BioAssay
Inconclusive results are not listed. For some assays here: Potency and affinity values are given separately. Calls of active or inactive are those of the source. Unless noted, how the calls were made is not given here.

Assays:
[1] = molecular target: Calcium-dependent protein kinase 1 (Plasmodium falciparum (isolate 3D7)) (UniProt P62344); test: PfCDPK1 kinase inhibitors, biochemical, TCAMS library (AID 1159585; cut-off not given, nearly all actives have IC50 up to about 0.98 µM;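 further: inhibitors leave more ATP so luminescence rises with inhibition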); details: recombinant PfCDPK1, Kinase-Glo ATP depletion luminescence
[2] = molecular target: Plasmodium falciparum protein kinase 6 (PK6, PF3D7_1337100) (UniProt Q8IDW1); test: PfPK6 kinase inhibitors, biochemical, TCAMS library (AID 1159586); details: recombinant PfPK6, Kinase-Glo ATP depletion luminescence
[3] = molecular target: Protein kinase 7 (PK7), Plasmodium falciparum 3D7 (PF3D7_0213400) (UniProt Q7YTF7); test: inhibition of Plasmodium PK7 catalytic activity – biochemical, TCAMS antimalarial set, Kinase-Glo luminescence (AID 1159587); details: recombinant PfPK7, Kinase-Glo ATP depletion luminescence
[4] = molecular target: Calcium-dependent protein kinase 4 (Plasmodium falciparum (isolate 3D7)) (UniProt Q8IBS5); test: PfCDPK4 kinase inhibitors, biochemical, TCAMS library (AID 1159588; cut-off not given, nearly all actives have IC50 up to about 0.91 µM); details: recombinant PfCDPK4, Kinase-Glo ATP depletion luminescence
[5] = antimalarial activity against Dd2 strain (AID 2302;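 active means growth inhibition above 50% at the single 2 µM test dose, taken to imply half-maximal potency below 2 µM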;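 further: 0% = DMSO untreated growth and 100% = chloroquine plus artemisinin killed control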); details: P. falciparum Dd2 in RBCs, LDH growth readout, 72 h; at 2 µM; stronger effect = higher value
[6] = HepG2 cytotoxicity, primary screen, cytotoxicity control for P. falciparum antimalarial project, cell-based, ATP luminescence (AID 2303;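 active means inhibition above 50%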;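 further: 0% = DMSO wells and 100% = digitonin-killed cells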); details: HepG2 viability, 24-48 h, at 10 µM, stronger effect = higher value
[7] = molecular target: L-lactate dehydrogenase (Plasmodium falciparum (isolate CDC / Honduras)) (UniProt Q27743); test: PfLDH activity inhibition – cell lysate, 3D7 strain, counter-screen for P. falciparum growth inhibition project (AID 2304);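 further: 0% = vehicle and 100% = reference inhibitor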; details: P. falciparum 3D7 crude extract, LDH APAD/NBT absorbance; at 2 µM; stronger effect = higher value
[8] = inhibition of 3D7 malaria parasite growth – strain 3D7 (AID 2306);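 further: 0% = DMSO wells and 100% = chloroquine plus artemisinin control wells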; details: P. falciparum 3D7 erythrocytic growth, LDH absorbance, 72 h; at 2 µM; stronger effect = higher value
[9] = tested on: F380Y; test: modulators of BK channel variants, profiling panel, selectivity assay, cell-based, U2OS BacMam, thallium flux, beta subunits (AID 1259406;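 active means thallium flux through the channel raised or lowered by more than 3 SD from vehicle-only wells, actives on both sides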;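 further: initial slope of Thallos dye fluorescence rise after thallium is added; log ratio against the mean of 0.3% DMSO vehicle wells on the same plate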); details: at 30 µM
[10] = tested on: F380Y/beta1; test: as above; details: at 30 µM
[11] = tested on: F380Y/beta2Delta; test: as above; details: at 30 µM
[12] = tested on: F380Y/beta4; test: as above; details: at 30 µM
[13] = molecular target: Calcium-activated potassium channel subunit alpha-1 (Homo sapiens) + Leucine-rich repeat-containing protein 26 (Homo sapiens) (UniProt Q12791+Q2I0M4); test: as above; details: F380Y/Slo1WT/gamma1, at 30 µM
[14] = tested on: R275C; test: as above; details: at 30 µM
[15] = tested on: R275C/beta1; test: as above; details: at 30 µM
[16] = tested on: R275C/beta2Delta; test: as above; details: at 30 µM
[17] = tested on: R275C/beta4; test: as above; details: at 30 µM
[18] = tested on: R275C/Slo1WT/beta2; test: as above; details: at 30 µM
[19] = growth inhibition of DIPG glioma cells, dose response, cell-based, SU-DIPG-XVII, MIPE5.0, CellTiter-Glo, qHTS (AID 1347060; cut-off not given, nearly all actives have AC50 up to about 26 µM;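 further: cells exposed to compound for 48 hours before viability readout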); details: SU-DIPG-XVII viability, CellTiter-Glo ATP luminescence
[20] = growth inhibition of DIPG glioma cells, dose response, cell-based, SU-DIPG-IV, MIPE4.0, CellTiter-Glo, qHTS (AID 1347063; cut-off not given, nearly all actives have AC50 up to about 30 µM;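 further: compound exposure lasted 48 hours before the viability readout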); details: SU-DIPG-IV viability, CellTiter-Glo ATP luminescence
[21] = growth inhibition of DIPG glioma cells, dose response, cell-based, SU-DIPG-XIII, MIPE5.0, CellTiter-Glo, qHTS (AID 1347064; cut-off not given, nearly all actives have AC50 up to about 23 µM;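 further: cells exposed to compound for 48 hours before the viability read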); details: SU-DIPG-XIII viability, CellTiter-Glo ATP luminescence
[22] = viability loss in pontine glioma line – cell-based, SU-DIPG-XXV, MIPE5.0, CellTiter-Glo, qHTS, dose response (AID 1347065; cut-off not given, nearly all actives have AC50 up to about 26 µM;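 further: cells exposed to compound for 48 hours before ATP readout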); details: CellTiter-Glo ATP luminescence
[23] = SU-DIPG-VI glioma cell viability, MIPE4.0 library, CellTiter-Glo luminescence, qHTS (AID 1347066; cut-off not given, nearly all actives have AC50 up to about 30 µM;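 further: cells exposed to compound for 48 hours before readout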); details: CellTiter-Glo ATP luminescence
[24] = JHH-DIPG-1 glioma cell viability, MIPE5.0 library, CellTiter-Glo luminescence, qHTS (AID 1347067; cut-off not given, nearly all actives have AC50 up to about 26 µM;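 further: cells exposed to compound for 48 hours before readout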); details: JHH-DIPG-1 glioma viability, CellTiter-Glo ATP luminescence
[25] = sensitizers of A549 cells to miR-34 induction, primary screen, imaging, A549 dox-inducible miR-34, nuclei and caspase counts (AID 1347080;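 active means compounds whose cell count with miR-34 switched on is under 0.7 times the count with it off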); details: A549 miR-34 inducible, Hoechst nuclei count, 48 h
[26] = modifiers of HSF1 nuclear foci, imaging, Selleck Cancer Library (AID 1347162; in the data active means plate-normalised HSF1 focus index below about 0.46); details: human cells, at 10 µM; SSMD: measured here: HSF1 foci SSMD mean; cell count: measured here: cell number; plate-normalised HSF1 focus index: stronger effect = lower value
[27] = survival rescue of mitochondrial mutant cells in low glucose, primary screen, MELAS cybrids, Rieske KO mouse fibroblasts, CellTiter-Glo (AID 1508586;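 active means mean z-score across replicates of 1.96 or higher in either the MELAS or the Rieske mutant cell line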;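 further: z relative to plate mean and SD of compound and empty wells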)
[28] = ovarian cancer cell viability with rucaparib, profiling panel, oncology-focused library, rucaparib conditional (AID 1508598;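 active means normalized viability below 100% at a tested concentration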); details: patient-derived ovarian cancer cells, CellTiter-Glo viability, 144 h, stronger effect = lower value

Calcium-dependent protein kinase 4 (Plasmodium falciparum (isolate 3D7)), sequence (Q8IBS5 whole entry, looked up): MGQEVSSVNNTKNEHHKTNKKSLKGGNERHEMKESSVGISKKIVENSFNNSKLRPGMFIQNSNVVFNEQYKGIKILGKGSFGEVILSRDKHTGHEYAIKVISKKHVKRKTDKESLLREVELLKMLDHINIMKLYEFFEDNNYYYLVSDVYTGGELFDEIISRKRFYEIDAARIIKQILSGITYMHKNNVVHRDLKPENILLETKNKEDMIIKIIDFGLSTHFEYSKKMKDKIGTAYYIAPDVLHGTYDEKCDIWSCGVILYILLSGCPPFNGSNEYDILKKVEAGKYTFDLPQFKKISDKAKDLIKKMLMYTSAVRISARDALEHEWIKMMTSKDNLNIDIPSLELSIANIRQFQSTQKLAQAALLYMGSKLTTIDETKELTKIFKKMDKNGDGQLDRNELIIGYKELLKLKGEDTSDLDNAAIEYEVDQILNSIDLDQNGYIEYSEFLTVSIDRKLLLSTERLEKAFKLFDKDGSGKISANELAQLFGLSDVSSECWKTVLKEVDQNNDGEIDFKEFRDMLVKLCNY
Calcium-dependent protein kinase 1 (Plasmodium falciparum (isolate 3D7)), sequence (P62344 whole entry, looked up): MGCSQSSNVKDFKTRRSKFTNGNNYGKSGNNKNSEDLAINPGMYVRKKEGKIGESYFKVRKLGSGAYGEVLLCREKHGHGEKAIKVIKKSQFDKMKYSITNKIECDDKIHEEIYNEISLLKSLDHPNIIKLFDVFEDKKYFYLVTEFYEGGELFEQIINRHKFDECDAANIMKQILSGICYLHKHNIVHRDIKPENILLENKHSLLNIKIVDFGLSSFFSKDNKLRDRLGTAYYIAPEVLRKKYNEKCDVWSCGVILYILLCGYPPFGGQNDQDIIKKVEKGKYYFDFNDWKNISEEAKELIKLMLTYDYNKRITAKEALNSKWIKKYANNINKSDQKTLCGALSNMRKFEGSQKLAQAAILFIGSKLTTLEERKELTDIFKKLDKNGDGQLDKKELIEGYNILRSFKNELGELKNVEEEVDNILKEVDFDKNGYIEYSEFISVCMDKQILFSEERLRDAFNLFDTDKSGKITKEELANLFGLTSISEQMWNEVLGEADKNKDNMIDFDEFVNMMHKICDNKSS
Protein kinase 7 (PK7), Plasmodium falciparum 3D7 (PF3D7_0213400), sequence (Q7YTF7 1-343): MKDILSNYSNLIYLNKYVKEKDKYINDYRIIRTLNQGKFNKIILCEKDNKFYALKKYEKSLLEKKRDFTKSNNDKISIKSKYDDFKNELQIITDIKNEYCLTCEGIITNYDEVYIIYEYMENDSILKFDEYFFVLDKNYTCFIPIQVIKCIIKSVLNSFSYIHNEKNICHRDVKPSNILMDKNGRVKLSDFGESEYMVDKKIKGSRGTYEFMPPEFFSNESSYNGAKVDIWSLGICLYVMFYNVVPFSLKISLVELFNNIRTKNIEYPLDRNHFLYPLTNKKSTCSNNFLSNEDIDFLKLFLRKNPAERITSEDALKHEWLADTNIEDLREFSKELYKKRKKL
Plasmodium falciparum protein kinase 6 (PK6, PF3D7_1337100), sequence (Q8IDW1 1-305): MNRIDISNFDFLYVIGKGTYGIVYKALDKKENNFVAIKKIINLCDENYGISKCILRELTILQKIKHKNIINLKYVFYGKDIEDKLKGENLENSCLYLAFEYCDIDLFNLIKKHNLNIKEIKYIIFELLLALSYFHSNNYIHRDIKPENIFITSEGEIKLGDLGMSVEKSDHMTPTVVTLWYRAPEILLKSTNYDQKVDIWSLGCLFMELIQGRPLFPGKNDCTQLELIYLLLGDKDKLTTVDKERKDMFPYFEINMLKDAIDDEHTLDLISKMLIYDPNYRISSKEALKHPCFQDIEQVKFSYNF
L-lactate dehydrogenase (Plasmodium falciparum (isolate CDC / Honduras)), sequence (Q27743 whole entry, looked up): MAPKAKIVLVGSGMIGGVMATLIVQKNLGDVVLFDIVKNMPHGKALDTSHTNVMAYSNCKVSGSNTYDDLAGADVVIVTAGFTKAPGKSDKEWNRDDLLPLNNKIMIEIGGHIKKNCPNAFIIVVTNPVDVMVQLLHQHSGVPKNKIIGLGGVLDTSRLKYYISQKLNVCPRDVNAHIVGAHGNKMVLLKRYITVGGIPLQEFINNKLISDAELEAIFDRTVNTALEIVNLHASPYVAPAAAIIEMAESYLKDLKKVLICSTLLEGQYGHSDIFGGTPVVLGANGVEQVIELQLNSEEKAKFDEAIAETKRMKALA
Calcium-activated potassium channel subunit alpha-1 (Homo sapiens) + Leucine-rich repeat-containing protein 26 (Homo sapiens), sequence (Q2I0M4 whole entry, looked up, one chain of several): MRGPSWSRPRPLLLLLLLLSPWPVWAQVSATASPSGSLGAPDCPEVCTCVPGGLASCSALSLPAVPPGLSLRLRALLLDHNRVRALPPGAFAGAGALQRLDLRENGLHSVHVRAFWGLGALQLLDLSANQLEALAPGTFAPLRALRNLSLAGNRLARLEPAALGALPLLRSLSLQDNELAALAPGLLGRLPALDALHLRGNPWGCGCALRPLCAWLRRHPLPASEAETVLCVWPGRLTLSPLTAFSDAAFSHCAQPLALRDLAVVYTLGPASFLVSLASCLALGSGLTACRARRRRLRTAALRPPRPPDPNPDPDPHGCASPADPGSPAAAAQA

Oc1ccc2ccccc2c1/C=N/Nc1nc(Nc2ccccc2)nc(Nc2ccccc2)n1
inactive: outcome [1] | outcome [2] | outcome [3] | outcome [4]

O/N=C1\CCc2cc(-c3cc(-c4ccc(OC5CCNCC5)cc4)oc3-c3ccncc3)ccc21
inactive: outcome [1] | outcome [2] | outcome [3] | outcome [4]

CCCCCC(C)C(C)c1cc(O)c2c(c1)OC(C)(C)CC2c1cc[n+]([O-])cc1 (stereo not given)
inactive: outcome [1] | outcome [2] | outcome [3] | outcome [4]

COc1ccc(Nc2nc(N/N=C/c3ccc(O)cc3)nc(Nc3ccc([N+](=O)[O-])cc3)n2)cc1
inactive: outcome [1] | outcome [2] | outcome [3] | outcome [4]

CCC[C@H](C(=O)NCCc1cccc(OC)c1)N1C(=O)c2c(ccc(OC)c2OC)C1C(=O)Nc1c(C)cccc1C (stereo not given in full)
inactive: outcome [1] | outcome [2] | outcome [3] | outcome [4]

Cc1[nH]c2ccccc2c1/C=N/Nc1nc(Nc2ccccc2)nc(Nc2ccccc2)n1
inactive: outcome [1] | outcome [2] | outcome [3] | outcome [4]

CCOc1cc(/C=C/c2nc3ccccc3c(=O)[nH]2)cc(Cl)c1O
inactive: outcome [1] | outcome [2] | outcome [3] | outcome [4]

Cc1cc(-c2cc(-c3ccc(OCCN(C)C)cc3)[nH]c2-c2ccc3c(c2)CC/C3=N\O)ccn1
inactive: outcome [1] | outcome [2] | outcome [3] | outcome [4]

C[C@@H]([C@H](CCCc1ccc(Cl)cc1)C(=O)N[C@H](C(=O)Nc1cccnc1)C(C)(C)C)N(O)C=O
inactive: outcome [1] | outcome [2] | outcome [3] | outcome [4]

CC(C)C[C@H](C(=O)N[C@H](C(=O)Nc1nccs1)C(C)(C)C)[C@H](CCC(F)(F)F)N(O)C=O
inactive: outcome [1] | outcome [2] | outcome [3] | outcome [4]

O=[N+]([O-])c1cccc(-c2nc3ccc(C4=N[C@@H]5CCCC[C@@H]5N4)cc3[nH]2)c1
inactive: outcome [1] | outcome [2] | outcome [3] | outcome [4]

O/N=C1\CCc2cc(-c3nc(-c4ccc(OCCN5CCCCC5)cc4)[nH]c3-c3ccncc3)ccc21
inactive: outcome [1] | outcome [2] | outcome [3] | outcome [4]

O=C(CSc1cccc[n+]1[O-])c1ccc(Cc2ncc(C(F)(F)F)cc2Cl)s1
inactive: outcome [1] | outcome [2] | outcome [3] | outcome [4]

O=C(Nc1ccc(Oc2ccc(OC(F)(F)F)cc2)cc1)c1ccco1
active: growth inhibition [5] 71% | growth inhibition [8] 90% | log fold change Tl+ flux [9] -0.43 | log fold change Tl+ flux [10] -0.196 | log fold change Tl+ flux [11] -0.597 | log fold change Tl+ flux [12] -0.36 | log fold change Tl+ flux [13] -0.305
inactive: inhibition [6] 5% | inhibition [7] -1% | outcome [1] | outcome [2] | outcome [3] | outcome [4] | log fold change Tl+ flux [14] -0.00331 | log fold change Tl+ flux [15] -0.0279 | log fold change Tl+ flux [16] 0.0205 | log fold change Tl+ flux [17] -0.00484 | log fold change Tl+ flux [18] 0.0301

CCn1c(/C=C/c2cc(Br)ccc2O)nc2ccccc2c1=O
inactive: outcome [1] | outcome [2] | outcome [3] | outcome [4]

O=C(Cc1ccc[n+]([O-])c1)Nc1ccc(-c2cccc(-c3nc4ccc(C(F)(F)F)cc4[nH]3)c2)cc1
inactive: outcome [1] | outcome [2] | outcome [3] | outcome [4]

FC(F)c1nc2ccccc2n1-c1nc(N2CCOCC2)nc(N2CCOCC2)n1
0.918: fold change ([25]; measured here: relative caspase fold change +Dox/-Dox)
inactive: inhibition [6] 47% | inhibition [7] -2% | outcome [1] | outcome [2] | outcome [3] | outcome [4] | fold change ([25]; stronger effect = lower value, cell number ratio, induced over uninduced) 0.814 | plate-normalised HSF1 focus index [26] 0.994 | viability ([28]; at 0.000305 µM, OCI-C5x cells, with rucaparib 10 µM, 100% = cells with rucaparib alone) 125% | viability ([28]; at 0.000305 µM, OCI-C5x cells, without rucaparib) 124% | viability ([28]; at 0.00122 µM, OCI-C5x cells, without rucaparib) 119% | viability ([28]; at 0.00488 µM, OCI-C5x cells, with rucaparib 10 µM, 100% = cells with rucaparib alone) 115% | viability ([28]; at 0.00488 µM, OCI-C5x cells, without rucaparib) 120% | viability ([28]; at 0.0195 µM, OCI-C5x cells, with rucaparib 10 µM, 100% = cells with rucaparib alone) 122% | viability ([28]; at 0.0195 µM, OCI-C5x cells, without rucaparib) 116% | viability ([28]; at 0.0781 µM, OCI-C5x cells, with rucaparib 10 µM, 100% = cells with rucaparib alone) 126% | viability ([28]; at 0.0781 µM, OCI-C5x cells, without rucaparib) 117% | viability ([28]; at 0.313 µM, OCI-C5x cells, with rucaparib 10 µM, 100% = cells with rucaparib alone) 128% | viability ([28]; at 0.313 µM, OCI-C5x cells, without rucaparib) 111% | viability ([28]; at 1.25 µM, OCI-C5x cells, with rucaparib 10 µM, 100% = cells with rucaparib alone) 107% | viability ([28]; at 1.25 µM, OCI-C5x cells, without rucaparib) 126%
6850: cell count [26]
2350: cell count ([25]; measured here: total cells without miR-34 induction)
1920: cell count ([25]; measured here: total cells with miR-34 induction, stronger effect = lower value)
-0.274: SSMD [26]
active: growth inhibition [5] 99% | growth inhibition [8] 99% | AC50 [19] 742 nM | AC50 [20] 235 nM | AC50 [21] 833 nM | AC50 [22] 417 nM | AC50 [23] 3320 nM | AC50 [24] 2950 nM | z-score ([27]; MELAS cybrid survival, CellTiter-Glo 48 h, stronger effect = higher value) 2.99 | viability ([28]; at 0.000305 µM, OCI-P5x cells, with rucaparib 20 µM, 100% = cells with rucaparib alone) 88.5% | viability ([28]; at 0.000305 µM, OCI-P5x cells, without rucaparib) 82.7% | viability ([28]; at 0.00122 µM, OCI-P5x cells, with rucaparib 20 µM, 100% = cells with rucaparib alone) 75.5% | viability ([28]; at 0.00122 µM, OCI-P5x cells, without rucaparib) 34.1% | viability ([28]; at 0.00488 µM, OCI-P5x cells, with rucaparib 20 µM, 100% = cells with rucaparib alone) 93.4% | viability ([28]; at 0.00488 µM, OCI-P5x cells, without rucaparib) 97.4% | viability ([28]; at 0.0195 µM, OCI-P5x cells, with rucaparib 20 µM, 100% = cells with rucaparib alone) 94.1% | viability ([28]; at 0.0195 µM, OCI-P5x cells, without rucaparib) 90.9% | viability ([28]; at 0.0781 µM, OCI-P5x cells, with rucaparib 20 µM, 100% = cells with rucaparib alone) 89.9% | viability ([28]; at 0.0781 µM, OCI-P5x cells, without rucaparib) 93% | viability ([28]; at 0.313 µM, OCI-P5x cells, with rucaparib 20 µM, 100% = cells with rucaparib alone) 88.2% | viability ([28]; at 0.313 µM, OCI-P5x cells, without rucaparib) 84.5% | viability ([28]; at 1.25 µM, OCI-P5x cells, with rucaparib 20 µM, 100% = cells with rucaparib alone) 42% | viability ([28]; at 1.25 µM, OCI-P5x cells, without rucaparib) 62.9% | viability ([28]; at 5 µM, OCI-C5x cells, with rucaparib 10 µM, 100% = cells with rucaparib alone) 25.2% | viability ([28]; at 5 µM, OCI-C5x cells, without rucaparib) 45.8% | viability ([28]; at 5 µM, OCI-P5x cells, with rucaparib 20 µM, 100% = cells with rucaparib alone) 8.53% | viability ([28]; at 5 µM, OCI-P5x cells, without rucaparib) 15.4%
-0.193: z-score ([27]; Rieske KO mouse fibroblast survival, CellTiter-Glo 72 h)

N#Cc1cccc(NC(=O)Nc2ccc(-c3cccc(-c4nc5ccc(F)cc5[nH]4)c3)cc2)c1
active: growth inhibition [5] 100% | inhibition [6] 64% | growth inhibition [8] 102%
inactive: inhibition [7] 4% | outcome [1] | outcome [2] | outcome [3] | outcome [4]
